# Screening results from PubChem BioAssay.
# Sampled rows, rich in hits. Any-hit rate of the full collection: about 19%.
# TDP1 cell CPT – growth inhibition of DT40 Tdp1-/-;hTDP1 cells with camptothecin (screen for TDP1 inhibitors); chicken DT40 Tdp1-/-;hTDP1 cells + 20 nM CPT, ATP luminescence, 48 h; Potency, µM (highest dose often 46.2 µM), without a hit: top-dose activity change, negative = growth inhibition, actives largely listed as inhibitors; actives 12% (n = 420,000); AID 686979; note: nearly all actives have a fitted effect of over 55% in size
#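 Chicken DT40 Tdp1-/- cells complemented with human TDP1, 400 cells/well, exposed to compounds plus 20 nM camptothecin for at least 48 h at 37 C; viability read as ATP content by CellTiter-Glo luminescence.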
# KB-V1 cytotox – KB-V1 MDR subline cytotoxicity; Potency, µM (top dose mostly 46.1 µM), actives largely listed as cytotoxic; actives 3.4% (n = 400,000); KB-V1 MDR cells viability, CellTiter-Glo, 72 h; note: nearly all actives have a fitted effect of over 60% in size
#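 Compound-treated KB-V1 multidrug-resistant cells, 72 h, 37 degrees C; viability by CellTiter-Glo. Fitted qHTS curves give the values.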
# TDP1 cell noCPT – qHTS for Inhibitors of human tyrosyl-DNA phosphodiesterase 1 (TDP1): qHTS in cells in absence of CPT | Potency, µM (series often up to 46.2 µM), for the others: at the highest dose activity change, negative = growth inhibition, most hits filed as inhibitors | actives 15% (n = 420,000) | DT40 Tdp1-/- hTDP1 cells, no CPT, ATP luminescence, 48 h; note: nearly all actives have a fitted effect of over 55% in size
#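 A cellular qHTS used chicken DT40 cells lacking endogenous Tdp1 but carrying stably transfected human TDP1. Compounds were applied without camptothecin, and cell growth kinetics were judged by ATP-dependent luminescence after ≥48 hr.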
# HT1080 IDH1KD tx – kills HT-1080 cells with IDH1 knockdown | HT-1080 IDH1 knockdown viability, ATP luminescence, 48 h | Potency, µM (top dose mostly 46.1 µM), for inactives: top-dose activity, negative = toxicity, usual class: cytotoxic | actives 2% (n = 360,000) | AID 686971;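 note: 0% = DMSO wells and -100% = cell-free medium wells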
#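 After a 2 h attachment period, IDH1KD HT-1080 cells took pin-transferred compound for 48 h at 37 °C; ATP-based luminescence after 10 min room-temperature reagent incubation reported viability.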
# KB-3-1 tox – KB-3-1 parental cell cytotoxicity. KB-3-1 viability, CellTiter-Glo ATP luminescence, 72 h. Potency, µM (series often up to 46.1 µM), actives largely listed as cytotoxic. actives 1.4% (n = 400,000). AID 1347075; note: nearly all actives have a fitted effect of over 60% in size
#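 Multi-concentration cytotoxicity screen in KB-3-1 cells grown in DMEM lacking phenol red with 10% FBS. After 72 h at 37 °C with compound, ATP-dependent luminescence was recorded.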
# HT1080NT lethal – kills 2HG-producing HT-1080-NT fibrosarcoma cells. actives 1.6% (n = 360,000). Potency, µM (top dose mostly 46.1 µM), inactives show at the highest dose activity, negative = less viability, hits mostly cytotoxic. HT-1080-NT fibrosarcoma viability, CellTiter-Glo ATP luminescence, 48 h;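 note: NT is the 2HG producing partner of a matched IDH1 knockdown line; 0% = DMSO-treated cells and -100% = media-only wells without cells; nearly all actives have a fitted effect of over 55% in size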
#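 Viability by CellTiter-Glo luminescence after 48 h compound exposure at 37C of HT-1080-NT cells (750/well, RPMI, 5% FBS). % activity scaled between DMSO wells and medium-only wells, then curve-fitted and categorized by curve class.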
# An asterisk follows results filed as active; i = inactive; ? = inconclusive; . = no result shown; ! = a repeat was not active; [ ] = another dose, or the depositor's remark. Calls come from the whole dose curve; as a rule, active = well fitted curve in the direction sought with a large enough effect; inconclusive = small, poorly fitted or top-dose-only effect, or another doubt; inactive = no such curve, though single readings can be large; an effect the other way counts as inactive or inconclusive. Unless noted, % is set by controls: 0 for no effect and ±100 for the full control effect; potency is the fitted concentration of half-maximal effect.
SMILES,TDP1 cell CPT,KB-V1 cytotox,TDP1 cell noCPT,HT1080 IDH1KD tx,KB-3-1 tox,HT1080NT lethal
CC(=O)Nc1ccc(-c2ccnc3c2CC(C)(C(=O)Nc2ccccc2)O3)cc1 (configuration not stated),20.6µM*,?,18.4µM*,?,i,?
CN(C)CC(C)(C)CNC(=O)c1cnn(-c2nccc(-c3ccc4c(c3)OCO4)n2)c1-c1ccco1,-19.9%[9.04 µM],.,?,.,.,.
Cc1ccc(N2C(=O)C3C4CCC(O4)C3C2=O)c(OC(F)F)c1 (configuration not stated),1.7%,?,0.4%,-0.5%,i,-3.9%
COc1ccccc1-c1ccnc(-n2ncc(C(=O)N3CCN(C(C)C)CC3)c2-c2ccco2)n1,8.2%[9.04 µM],.,-9.6%,.,.,.
CCc1nc2c(OCc3ccc(Cl)cc3)cccn2c1N(C)C(=O)c1ccc(C)cc1,18.4µM*,?,18.4µM*,-24.7%,i,?
Cc1ccc(C(=O)CSC2=C(C#N)C(c3ccco3)C3=C(CCCC3=O)N2)cc1 (configuration not stated),3.26µM*,8.2µM*,3.26µM*,5.62µM*,?,5.01µM*
CC(C)(C)C1CCNC(=O)CC1 (configuration not stated),-7.4%,i,0.8%,8.2%,i,8.0%
CCOC(=O)c1oc2c(c1C)-c1nn(Cc3cccc(Cl)c3)cc1CC2,?,.,-25.2%,.,.,.
Cc1ccc(Cn2ccc(NC(=O)c3cc(-c4cccc(Cl)c4)on3)n2)cc1,-1.4%,14.6µM*,-29.0%,6.2%,i,-21.8%
CCOC(=O)C1(C)CCCN(C(=O)c2cccc(OC(F)(F)F)c2)C1 (configuration not stated),?,?,?,0.5%,i,-3.1%
CC(=O)c1c(C)oc2ccc(N(C(=O)Oc3ccccc3)S(=O)(=O)c3ccc(Br)cc3)cc12,-7.6%,i,22.2%,.,i,.
CCN1C(=O)C2(C(C#N)=C(N)Oc3n[nH]c(C(C)C)c32)c2ccccc21 (configuration not stated),-23.9%,i,-26.7%,-0.6%,i,-0.2%
CCN1CCc2c(sc(NC(=O)c3ccc(S(=O)(=O)N(CC)c4ccccc4)cc3)c2C(N)=O)C1,?,?,14.6µM*,5.8µM*,?,18.4µM*
CCc1nc2ccc(C(=O)NCCc3ccc(SC)cc3)cc2nc1CC,?,i,?,.,i,.
COc1cccc(NC(=O)CSc2nc3ccccc3c(=O)n2Cc2cccs2)c1,20.6µM*,5.17µM*,?,-1.0%,i,9.6%
O=C(CSc1nnc(COc2ccccc2)n1-c1ccccc1)c1cccs1,18.4µM*,i,20.6µM*,-25.1%,i,?
Cc1ccc(C)c(NC(=O)Cn2c(=O)n(CC3CCCO3)c(=O)c3ccccc32)c1 (configuration not stated),2.8%,i,?,.,i,.
O=C(CC1N=C2c3ccccc3N=C(SCc3ccc(F)cc3)N2C1=O)NC1CCCCC1 (configuration not stated),?,i,16.4µM*,.,i,.
C#CCOc1ccc(CNC[C@H]2O[C@@H](n3ccc(N)nc3=O)[C@H](O)[C@@H]2O)cc1,14.9%,i,-20.7%,-0.1%,i,14.2%
Cc1ccc(Cn2c(/C=C/c3ccco3)nc3ccccc32)cc1,?,?,14.6µM*,?,i,-1.2%
CCOCCCNC(=O)C(c1ccccc1)N(Cc1cccs1)C(=O)c1ccc(NC(C)=O)cc1 (configuration not stated),?,i,16.4µM*,.,i,.
O=C(Nc1ccc2c(c1)OCCO2)C(c1cc2ccccc2o1)N1CCC(Cc2ccccc2)CC1 (configuration not stated),?,i,?,3.0%,i,6.0%
COc1ccc(O)c(C2Nc3ccccc3-n3c(-c4ccccc4)c4c(=O)n(C)c(=O)n(C)c4c32)c1 (configuration not stated),9.2µM*,?,18.4µM*,.,i,.
Cc1cccc(N2CN(Cc3ccco3)CNC2=S)c1,-7.5%,i,-11.9%,-1.6%,i,-3.9%
COc1ccc(/C=C/C(=O)OCC(=O)c2ccccc2F)cc1,-26.2%,i,?,16.2%,i,13.9%
SMILES,TDP1 cell CPT,KB-V1 cytotox,TDP1 cell noCPT,HT1080 IDH1KD tx,KB-3-1 tox,HT1080NT lethal
Cc1ccc(NC(=O)Cn2nc(C(=O)O)c3ccccc3c2=O)c([N+](=O)[O-])c1,-11.5%,i,-8.7%,7.9%,i,11.3%
CN(Cc1ccccc1F)C(=O)c1cccc(NC(=O)CC2SC(N3CCCCC3)=NC2=O)c1 (configuration not stated),18.4µM*,i,23.1µM*,-9.7%,i,-7.9%
CC1CCN(S(=O)(=O)N2CCC(C(=O)NCc3ccccc3Cl)CC2)CC1,?,.,13µM*,.,.,.
CCN(CC)CCNC(=O)C(Cl)=C1C(Cl)=C(Cl)C(Cl)=C1Cl,?,?,16.4µM*,?,?,-24.2%
CCCC(=O)N1CCCC1(C)C(=O)Nc1ccc(-n2cncn2)cc1 (configuration not stated),10.1%,i,28.3%,15.0%,i,-1.6%
CC(O)(c1ccc(F)c(F)c1)c1nc(-c2cc(F)cc(F)c2)cs1 (configuration not stated),?,i,16.4µM*,?,i,?
CCOC(=O)c1c(-c2ccccc2)csc1NC(=O)c1ccc(S(=O)(=O)N2CC(C)OC(C)C2)cc1 (configuration not stated),-14.8%,?,?,-1.9%,i,0.6%
Cn1c(=O)c2c(nc(Br)n2CC(=O)C23CC4CC(CC(C4)C2)C3)n(C)c1=O,23.1µM*,?,18.4µM*,-21.7%,i,-1.3%
CCSc1nc2ccccc2c(OCc2cc(C(=O)OC)ccc2OC)c1C(=O)OC,18.4µM*,?,?,.,i,.
CC(=O)Nc1ccc(-c2ccnc3c2CC(C)(C(=O)NCCN(C)C)O3)cc1 (configuration not stated),-4.2%,i,?,24.2%,i,-4.9%
Cc1noc(C)c1C(=O)N1CCC2(CCCN(C(=O)NC(C)C)C2)CC1,-5.9%,.,6.3%,.,.,.
COc1cc(C2=NOC(C(=O)NC3CCCCC3)C2)cc(OC)c1OC (configuration not stated),-3.1%,9.2µM*,-17.4%,-6.1%,i,-3.9%
CCc1ccc(-c2nc(CN3CCC(C(=O)NCc4ccccc4OC)CC3)c(C)o2)cc1,18.4µM*,?,?,-23.9%,?,-22.3%
FC(F)(F)c1cc(NC2CCCCC2)ccn1,-15.8%,i,29.1µM*,0.0%,i,-1.6%
COc1ccc(-c2cc3nc(C)c(CCC(=O)NC(C)c4ccccc4)c(C)n3n2)c(OC)c1 (configuration not stated),-23.3%,i,?,.,i,.
CCOc1ccc(Nc2nc(N)c([N+](=O)[O-])c(N3CCN(C)CC3)n2)cc1,?,i,-12.3%,-10.5%,i,-3.6%
Cc1cccc(NC(=S)N(Cc2cccs2)Cc2cc3cc(C)ccc3[nH]c2=O)c1,18.4µM*,i,20.6µM*,5.6%,i,11.6%
COC(=O)[C@@]12CCCN1[C@H](c1ccc(-c3ccc(F)cc3)cc1)[C@H]1C(=O)N(C)C(=O)[C@H]12,?,i,?,-3.0%,i,-3.2%
COc1ccc(C2C(=O)N(C3CCCCCC3)CC(=O)N2Cc2ccc(C)cc2)cc1 (configuration not stated),23.1µM*,.,25.9µM*,.,.,.
